SARS PLpro yeast: qHTS of Yeast-based Assay for SARS-CoV PLP; S. cerevisiae expressing SARS-CoV PLpro, growth rescue; AID 485353, 2010; 330,000 tested, 0.19% active; Potency, µM (titrated, usually from 32.9 µM), for the others: at the highest dose activity, positive = growth rescue, hits mostly activators; calls by dose curve; further: potency means the concentration at half of the fitted maximal effect; 0% is about no effect; nearly all actives have a fitted effect of over 55% in size
Sm TGR block: qHTS Assay for the Inhibitors of Schistosoma Mansoni Peroxiredoxins; Schistosoma mansoni thioredoxin glutathione reductase (TGR), Q962Y6; purified TGR, DTNB reduction, TNB absorbance 405 nm; Potency, µM (top dose mostly 114 µM), for the others: at the highest dose activity change, negative = inhibition, actives largely listed as inhibitors; 360,000 tested, 3% active; AID 485364, 2010; further: potency means the concentration at half of the fitted maximal effect; on the % scale 0 is the no-effect control and ±100 the full control effect; nearly all actives have a fitted effect of over 60% in size
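TGR 20 nM + NADPH 100 uM (dispensed conc.), cpd preinc 15 min RT; start with NADPH (500 uM addition) then DTNB (15 mM addition). Kinetic TNB absorbance, 405 nm filter. Four-parameter Hill fit across titration.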
Pf growth 48h: Primary qHTS for delayed death inhibitors of the malarial parasite plastid, 48 hour incubation; P. falciparum luciferase growth in erythrocytes, 48 h; Potency, µM (doses to about 28.7 µM), for inactives: top-dose activity change, negative = inhibition, hits mostly inhibitors; 310,000 tested, 5.9% active; AID 504832, 2011; further: potency means the concentration at half of the fitted maximal effect; on the % scale 0 is the no-effect control and ±100 the full control effect
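Parasite viability was followed by luminescence of a genomically integrated firefly luciferase. Cultures held 0.1% parasitemia at 2% hematocrit (final), incubated under 5% CO2 at 37 C.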
HCV inhibitor: qHTS Assay for Inhibitors of Hepatitis C Virus (HCV) | Huh7.5.1 HCVcc-Cre infection, luciferase reporter, 44 h | Potency, µM (highest dose often 41.8 µM), for inactives: top-dose activity change, negative = inhibition, hits mostly inhibitors | 340,000 tested, 3.4% active; further: potency means the concentration at half of the fitted maximal effect; on the % scale 0 is the no-effect control and ±100 the full control effect
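Reporter virus HCVcc-Cre (~0.5 moi) infects cells exposed to compound; seeding density 1,000 cells/well with 4 h settling beforehand. Luminescence, 15 sec read, taken 44 h post-infection following a 15 min RT substrate incubation.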
HCMV antiviral: qHTS Assay for inhibitors of the human cytomegalovirus (HCMV) | 410,000 tested, 4.5% active | activity change, negative = inhibition, % at 57.5 µM | HFF cells, HCMV-luciferase reporter, 72 h; active compounds read low; in the data active means activity change below about -60%; inconclusive means no clear call, values can overlap the other calls; inactive means above about -39%; further: on the % scale 0 is the no-effect control and ±100 the full control effect
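Steps: HFFs plated, 16 h 37C; compounds added; HCMV-luciferase added to MOI 1 PFU/cell; 72 h 37C; OneGlo reagent, 5 min room temperature; luminescence read, normalized to controls.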
Pf growth 96h: Primary qHTS for delayed death inhibitors of the malarial parasite plastid, 96 hour incubation; P. falciparum luciferase reporter growth, 96 h; 320,000 tested, 6.9% active; Potency, µM (titrated, usually from 28.7 µM), inactives show at the highest dose activity change, negative = inhibition, most hits filed as inhibitors; further: potency means the concentration at half of the fitted maximal effect; on the % scale 0 is the no-effect control and ±100 the full control effect
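Luminescence readout: decreased luciferase signal marks inhibited growth of reporter-expressing P. falciparum in infected red cells (2% hematocrit, 0.05% parasitemia final), exposed to compound two generations (96 h, 37 C, 5% CO2).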
* marks the source's active call; other numbers are inactive results; ? = inconclusive; . = no result given; [ ] = dose if it differs, or a comment. A selection: hits, their analogues and other compounds. The true share with any hit is near 15%. Unless noted, the call rests on the fitted dose curve; in most records, active means well fitted curve in the direction sought with a large enough effect; inconclusive means small, poorly fitted or top-dose-only effect, or another doubt; inactive means no such curve, though single readings can be large; an effect the other way counts as inactive or inconclusive.

SMILES | SARS PLpro yeast | Sm TGR block | Pf growth 48h | HCV inhibitor | HCMV antiviral | Pf growth 96h
O=C(CSc1nnc(Cc2cc(=O)[nH]c(=O)[nH]2)n1-c1ccc(F)cc1)NC1CCCC1 | -7.7% | 1.9% | . | -1.5% | 8.4 | 5.86µM*
Cc1ccc(-c2cc(C(F)F)n3ncc(C(=O)N4CCCc5ccccc54)c3n2)cc1 | 2.0% | 1.9% | ? | 4.9% | 8.6 | 93.6%
C=CCc1cc(/C=N/NC(=O)CSc2nnc(CCCc3ccc(OC)cc3)o2)cc(OC)c1O | 10.5% | -1.8% | . | ? | 2.7 | 0.0586µM*
COc1ccc(-c2c3c(cc(C)[n+]2[O-])oc2ccc(OC)cc23)cc1 | -1.0% | 5.8% | 3.5% | -10.6% | -91.4* | -9.2%
COc1ccc(S(=O)(=O)Nc2ccc(C)cc2)cc1N(C)S(=O)(=O)c1ccc(Cl)cc1 | -17.1% | 34.0% | 2.94µM* | 8.91µM* | -99.0* | -12.2%
CCOc1ccc(OCC(=O)N(CCC2=CCCCC2)c2c(N)n(Cc3ccccc3)c(=O)[nH]c2=O)cc1 | 3.6% | -5.4% | ? | 15.6% | -84.2* | ?
CN(CCO)c1ccc(-c2nn(C)c(=O)c3ccccc23)cc1[N+](=O)[O-] | 0.0% | 4.4% | -4.4% | -19.5% | 49.4 | 19.0%
CCCCNc1nc(Oc2ccc(=O)n(-c3ccccc3)n2)nc(N(C)C)n1 | . | -2.0% | . | . | -8.7 | .
O=C(Nc1cccc2ccccc12)N1CCN(Cc2ccccc2)CC1 | -2.5% | -2.5% | -15.3% | -5.9% | -27.5 | 10.4µM*
COc1ccc(C(O)c2ncc(-c3ccccc3)[nH]2)c(OC)c1 (centres undefined) | . | . | . | . | -66.5* | .
CCC1=C(OC(=O)N(CC)CC)N2C(=O)OC(=NCCOC)[C@]2(Cc2ccccc2)[C@H]2C1=CC[C@H]1C(=O)N(CC(=O)OC)C(=O)[C@H]12 | 1.5% | -21.7% | 9.28µM* | 16.4% | 11.2 | ?
COc1ccc(Nc2nc3ccc(C)cc3n3cnnc23)cc1Cl | -3.4% | 8.7% | ? | . | -21.6 | 22.3%
COc1ccccc1Nc1nc2ccc(C)cc2n2cnnc12 | -0.2% | 8.8% | 1.7% | 6.31µM* | 64.2 | -0.9%
COc1ccccc1NS(=O)(=O)c1cc(NC(=O)COc2ccccc2)ccc1N1CCOCC1 | -2.8% | . | . | ? | -19.1 | .
Cc1cc(Nc2ccc(Cl)cc2)n(-c2ccccc2)n1 | -16.8% | -7.2% | . | ? | -23.5 | -18.9%
CCOc1ccc2nc(NC(=O)C3CCN(S(=O)(=O)c4cnc[nH]4)CC3)sc2c1 | ? | 0.0% | . | -0.3% | -28.1 | ?
C[C@@H]1CN([C@H](C)CO)C(=O)c2cccc(NC(=O)Nc3ccc(F)cc3)c2O[C@H]1CN(C)C(=O)Nc1ccc(C(F)(F)F)cc1 | 4.9% | . | . | ? | -61.2* | .
COc1ccccc1NS(=O)(=O)c1cc(NC(=O)CCNC(C)=O)ccc1N1CCCCC1 | 2.1% | -5.1% | ? | ? | ? | 10.4µM*
CC1(C)CC(=O)C=C(NC2CCCC(O)C2)C1 (centres undefined) | -4.3% | -9.0% | ? | 10.6% | -10.3 | 80.7%
CCOc1ccc(NC(=O)Cn2c(=O)n(Cc3ccc(C(=O)NCc4ccc(C)cc4)cc3)c(=O)c3ccccc32)cc1 | . | -11.4% | . | . | 3.9 | .
COc1ccc(OC)c(-n2c(SCC(=O)NCc3ccco3)nnc2-c2c[nH]c3ccccc23)c1 | -7.9% | ? | . | -13.9% | -14.3 | 2.62µM*
CCCc1nc(NCc2ccccc2)c(C#N)c2c1CCCC2 | 1.9% | -11.0% | 6.57µM* | 8.8% | -29.9 | ?
CCCC(NCC(O)COc1ccc(-c2ccccc2)cc1)c1ccccc1 (centres undefined) | -4.7% | -3.8% | ? | 11.2µM* | -31.8 | ?
CCOC(=O)c1ccc(NC(=O)CSc2nccn2-c2ccc(OCC)cc2)cc1 | . | -3.7% | . | . | -21.2 | .
C/C(=N\NC(=O)NC1CCCCC1)c1ccc(Cl)s1 | 0.5% | -5.7% | ? | 3.16µM* | 10.7 | ?
SMILES | SARS PLpro yeast | Sm TGR block | Pf growth 48h | HCV inhibitor | HCMV antiviral | Pf growth 96h
O=C(Oc1ccc2ccccc2c1Cl)N1CCCCCC1 | -57.1% | -9.0% | 246.0% | -3.2% | -38.5 | 3.29µM*
O=C(N/N=C/c1ccc(OC(F)F)cc1OC(F)F)NC1CCCCC1 | -10.0% | -8.6% | 10.4µM* | ? | -31.0 | ?
COc1ccccc1C(=O)NCCC(=O)N1CCN(c2ccc(C(F)(F)F)cn2)CC1 | 1.7% | -0.2% | ? | ? | -84.7* | ?
CC(C)(C)C1CCC(=NNC(=O)C(=O)NC2CCCCC2)CC1 (centres undefined) | -10.0% | 8.0% | 73.5% | -6.6% | ? | 14.7%
Cc1ccc(OCCn2c(C3CC(=O)N(Cc4ccc(F)cc4)C3)nc3ccccc32)c(C)c1 (centres undefined) | . | -13.4% | . | . | -91.6* | .
COc1cccc(-c2cnc3c(NC=O)cc(-c4ccc(OC)cc4OC)cn23)c1 | . | . | . | . | -92.1* | .
N#Cc1ccccc1Cn1cc(C(=O)c2cccs2)c2ccccc21 | 3.9% | 15.9% | 14.7µM* | -6.9% | -80.7* | 0.5%
Cc1nc(NC(=O)C(C)(C)C)sc1-c1nc(N)sc1-n1cc(-c2ccccc2)nn1 | . | . | . | . | 1.1 | .
CCOC(=O)CC(=O)CSc1nc2ccccc2c(=O)n1-c1ccc(C(=O)NCCOC)cc1 | -2.7% | 0.3% | 5.22µM* | -7.7% | ? | ?
CC(C)[C@@H]1Cc2[nH][nH]c(=O)c2[C@H](C(C)C)O1 | . | . | . | . | -19.3 | .
CC(C)c1cc2c(c(O)c1O)[C@@]13CCCC(C)(C)C1CC2OC3=O (some centres undefined) | -4.7% | 2.82µM* | ? | -26.9% | 8.8 | ?
Cc1ccc(C)c2[nH]c(=O)c(CCNC(=O)c3ccc(S(=O)(=O)N4CCCC4)cc3)cc12 | 1.3% | 0.9% | 11.7µM* | ? | -14.5 | ?
CCC(=O)Nc1nc(CC(=O)Nc2ccccc2)cs1 | -1.4% | 13.4% | 1.0% | 8.1% | ? | ?
COc1cc2c(cc1OC)C1=C(C#N)COCN1CC2 | 2.4% | 20µM* | ? | -9.8% | ? | 3.7µM*
Cc1c(CCO)c(=O)[nH]n1S(=O)(=O)c1ccccc1 | 3.2% | 3.5% | 3.29µM* | 16.6% | -38.7 | -6.1%
CSc1ncc(C(=O)Nc2c(C)cccc2C)c(-c2ccccc2)n1 | . | 2.0% | . | . | 7.3 | .
Cc1cc(C)cc(OCC(=O)NNC(=O)CC(C)c2ccccc2)c1 (centres undefined) | . | . | . | . | -7.4 | .
